PubChem BioAssay (NCI)
The panel holds about 79,000 compounds, 15% with a hit somewhere; the sample as a whole holds those more often. Activity calls are given as the source filed them. Rule as the data show it: active = growth inhibition above about 70%; inactive = the rest.

Assays:
[1] = NCI Yeast Anticancer Drug Screen. Data for the rad50 strain (AID 155);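 also: 0% = growth of vehicle-only cultures of the same strain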; details: S. cerevisiae rad50 strain growth inhibition; at 50.0 µM; active compounds read high
Summary of the method: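 A DNA repair-deficient yeast mutant serves as the test organism; compound-induced growth inhibition is calculated against vehicle-treated cells.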

[2] = NCI Yeast Anticancer Drug Screen. Data for the mec2-1 strain (AID 157); details: S. cerevisiae mec2-1 strain, at 50.0 µM, active compounds read high
Summary of the method: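 Using mec2-1 yeast: add compound, measure growth, express inhibition versus vehicle-treated cultures.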

[3] = NCI Yeast Anticancer Drug Screen. Data for the sgs1 mgt1 strain (AID 161);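 also: 0% = growth of cultures given vehicle only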; details: S. cerevisiae sgs1 mgt1 strain, at 50.0 µM, active compounds read high
Summary of the method: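 Growth of a repair-deficient yeast mutant was monitored after compound treatment and expressed as inhibition relative to vehicle-treated cultures.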

[4] = NCI Yeast Anticancer Drug Screen. Data for the cln2 rad14 strain (AID 165);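 also: 0% = growth equal to vehicle treated cultures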; details: S. cerevisiae cln2 rad14 strain, at 50.0 µM, active compounds read high
Summary of the method: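 Yeast strain cln2 rad14, bearing defects in cell cycle control and DNA repair, serves as the test system; values reflect growth inhibition compared with vehicle.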

[5] = NCI Yeast Anticancer Drug Screen. Data for the bub3 strain (AID 167); details: S. cerevisiae bub3 mutant strain, at 50.0 µM, active compounds read high
Summary of the method: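 Inhibition values come from growth of compound-treated mutant yeast normalised to vehicle-treated controls.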

[6] = NCI Yeast Anticancer Drug Screen. Data for the mlh1 rad18 strain (AID 175); details: S. cerevisiae mlh1 rad18 strain growth inhibition; at 50.0 µM; active compounds read high
Summary of the method: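 Steps: expose repair-defective yeast to compound; measure growth; express inhibition against vehicle-treated controls.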

Measured: growth inhibition

C=C(C)CC1CN2CCc3cc(OC)c(OC)cc3C2CC1=O (stereo unspecified)
inactive: [1] 25.3% | [2] 6.85% | [3] 24.8% | [4] 18.8% | [5] 43.6% | [6] 26.6%

Cc1ccc(-c2nnc(NC(=O)Nc3ccc(Cl)cc3)o2)cc1
inactive: [1] 3.15% | [2] -1.45% | [3] 4.3% | [4] -60.6% | [5] -13.5% | [6] 21.8%

O=P(c1ccccc1)(c1ccccc1)C(O)c1ccc(F)cc1 (stereo unspecified)
inactive: [1] -11.6% | [2] -14.7% | [3] 7.4% | [4] 2.1% | [5] 1.4% | [6] -7.25%

COC(=O)C1(CCC(C)=O)CCC(C)C1=O (stereo unspecified)
inactive: [1] 2.55% | [2] -4.5% | [3] 1.2% | [4] 0.2% | [5] -19.6% | [6] -9.8%

O=C(O)/C=C/C(=O)Nc1ccc2c(c1)C(O)c1ccccc1-2 (stereo unspecified)
inactive: [1] -56.4% | [2] -12.9% | [3] -1.9% | [4] -45.7% | [5] -7.2% | [6] -4.55%

O=C(CC[n+]1ccccc1)Nc1ccc(F)cc1F
inactive: [1] 11.4% | [2] -1.55% | [3] 26.1% | [4] 20.9% | [5] 33.6% | [6] 17.3%

Cn1[nH]c(=O)c2ncccc2c1=O
inactive: [1] -4.7% | [2] -10.1% | [3] -13.5% | [4] -87.8% | [5] -10.3% | [6] 4.95%

OC[C@@H](O)[C@H]1NC[C@@H](O)[C@H]1O
inactive: [1] -45.1% | [2] -57.1% | [3] -50.1% | [4] 7.7% | [5] -26.1% | [6] -17.9%

CCN1C(=O)Nc2ccc(Cl)cc2C1(O)c1ccccc1 (stereo unspecified)
inactive: [1] 6.25% | [2] 12.6% | [3] 1.55% | [4] 10.8% | [5] -12.8% | [6] -6.35%

OCCc1nccnn1
inactive: [1] -2.65% | [2] 5.8% | [3] 1.9% | [4] -1.35% | [5] 4.65% | [6] -3.6%

O=C1N=C(C=c2ccc(=Cc3[nH]c(=O)n(CN4CCCCC4)c3O)cc2)C(=O)N1CN1CCCCC1
inactive: [1] 1.2% | [2] -6.2% | [3] 3.65% | [4] 26.4% | [5] -10.3% | [6] -7.1%

O=C(Cc1c[nH]c2ccccc12)N/N=C/c1ccccc1[N+](=O)[O-]
inactive: [1] 18.9% | [2] -4.75% | [3] 10.1% | [4] 1.1% | [5] 14.7% | [6] 17.3%

CC(=O)CC(=O)C(C)C.[Cu+2]
inactive: [1] -7.6% | [2] -15.9% | [3] -17.1% | [4] -17.9% | [5] -21.5% | [6] -17.4%

CCc1cc(C(=O)NN)c2ccccc2n1
inactive: [1] -17.6% | [2] -14.6% | [3] -10.6% | [4] -18.4% | [5] -11.8% | [6] 11.5%

CCOC(SCC)C(O)C(O)C(O)C(O)CO (stereo unspecified)
inactive: [1] -1.9% | [2] -4.2% | [3] 20.4% | [4] -14.7% | [5] -7.8% | [6] -21.6%

COC(=O)N1CC2CC=CC(C2)c2ccccc21 (stereo unspecified)
inactive: [1] -13.9% | [2] -37.5% | [3] -1.35% | [4] 5.15% | [5] 16.1% | [6] -9.4%

O=C1CSC(c2ccc(Cl)cc2)N1c1ccc(-n2c(-c3ccccc3)nc3ccccc3c2=O)cc1 (stereo unspecified)
inactive: [1] -3.65% | [2] -12.2% | [3] 5.35% | [4] -43.4% | [5] -0.7% | [6] 14.8%

O=C1C=CC(=O)C2C1C21C2CCCC(C2)C2CCCC1C2 (stereo unspecified)
inactive: [1] -11.2% | [2] 16.3% | [3] 4.05% | [4] -23% | [5] -0.65% | [6] 20.1%

Cn1ncc2c(=S)nc[nH]c21
inactive: [1] -15.2% | [2] -4.9% | [3] -2.5% | [4] -18.2% | [5] 2.65% | [6] -13.8%

CC1CCCC(C)C1O (stereo unspecified)
inactive: [1] -19.7% | [2] -28.1% | [3] -13.9% | [4] 12.3% | [5] -4.6% | [6] -14.1%

CN(CC(=O)O)c1ccc([N+](=O)[O-])cc1[N+](=O)[O-]
inactive: [1] 8.75% | [2] 8.55% | [3] 10.4% | [4] 52.9% | [5] 26.4% | [6] -1.15%

N#CC(O)CCOCc1ccccc1 (stereo unspecified)
inactive: [1] 9% | [2] -10.1% | [3] -5.45% | [4] -18.9% | [5] -5% | [6] -14.2%

O=C(Nc1nc2ncn(CCNCc3ccccc3)c2c(=O)[nH]1)c1ccccc1
inactive: [1] -7.75% | [2] -22.8% | [3] 6.25% | [4] 10.6% | [5] 15.4% | [6] 24.6%

CC(=O)O[C@]12CCCC1C1(O)C(O)CCCC12 (stereo partly specified)
inactive: [1] -30.7% | [2] -50.1% | [3] -72.3% | [4] -9.55% | [5] -30.6% | [6] -34.6%

C(=Nc1ccc(SSc2ccc(N=Cc3ccc4c(c3)OCO4)cc2)cc1)c1ccc2c(c1)OCO2
inactive: [1] 18.8% | [2] 0.05% | [3] -0.95% | [4] -8.55% | [5] 8.75% | [6] 17.2%

N#Cc1c(O)c(N=Nc2ccccc2F)c(=O)n2c1[nH]c1ccccc12
inactive: [1] -24.4% | [2] -15.7% | [3] -10.4% | [4] 4.1% | [5] -6.85% | [6] -47.8%

COc1ccc(C2=Nn3c(nc4sc(-c5ccccc5)cc4c3=O)SC2)cc1
inactive: [1] -16.9% | [2] -9.15% | [3] -25.6% | [4] 3.55% | [5] -8.05% | [6] -16%

O=C(O)c1ccc(B(O)O)cc1[N+](=O)[O-]
inactive: [1] 11.8% | [2] 4.75% | [3] 7.35% | [4] 8.7% | [5] 34.9% | [6] 5.15%

C=CCN(CC=C)CNC(C)=O
inactive: [1] -9.7% | [2] -14.7% | [3] -8.4% | [4] -17% | [5] -7.55% | [6] -10.8%

CSc1cc(=O)[nH]c(=O)[nH]1
inactive: [1] 16.9% | [2] 3.1% | [3] 4.2% | [4] 22.4% | [5] 3.8% | [6] 10.8%

Cc1[nH]c2ccccc2c1C(c1cc(Cl)cc(Cl)c1O)c1c(C)[nH]c2ccccc12
inactive: [1] 29.8% | [2] 26.1% | [3] 25.8% | [4] -1.9% | [5] -5.05% | [6] 37.8%

COC(OC)c1cccc2c1C(=O)CCC1(O)c3ccccc3C1C2 (stereo unspecified)
inactive: [1] -8.55% | [2] -6.65% | [3] -38.9% | [4] -0.4% | [5] -30.1% | [6] -30.9%

CCC1CN2C(=N1)c1ccccc1-c1cc([N+](=O)[O-])ccc12 (stereo unspecified)
inactive: [2] 43% | [3] -20.2% | [4] 51.3% | [5] 54%
active: [1] 94% | [6] 94.2%

Nc1ccccc1OCCOCCOc1ccccc1N
inactive: [1] -31.9% | [2] -2.65% | [3] -8.45% | [4] 45.4% | [5] 14.9% | [6] -10.5%

Cc1ccc(Sc2cccc3c2C(=O)c2c(Sc4ccc(C)cc4)cccc2C3(Br)c2ccccc2)cc1
inactive: [1] 13.9% | [2] -8.95% | [3] -2.95% | [4] -27.2% | [5] -0.15% | [6] 0.1%

CCC(C)NC(=O)Nc1ccccc1 (stereo unspecified)
inactive: [1] 13.3% | [2] 8.95% | [3] -0.65% | [4] 3.9% | [5] -2.45% | [6] 6.35%

COc1cc2c3c(c1)[nH]c(=S)n3C(=O)C(C)S2 (stereo unspecified)
inactive: [1] -15.9% | [2] -34.6% | [3] -4.9% | [4] -6% | [5] -3.85% | [6] -25.6%

C[C@@H](Oc1ccc(Oc2cnc3ccc(Cl)cc3n2)cc1)C(=O)O
inactive: [1] 15.8% | [2] 5.4% | [3] 4.2% | [4] 37.8% | [5] 15.2% | [6] 3.95%

CCCCNC(=O)OCCN(C)CCOC(=O)NCCCC
inactive: [1] -15.7% | [2] -21.9% | [3] -17.2% | [4] 3.05% | [5] 6.2% | [6] 3.55%

CC(=O)CC(=O)Nc1ccccc1C(C)C
inactive: [1] 12.9% | [2] 8.1% | [3] 16.1% | [4] 7.4% | [5] -7.85% | [6] -1.7%

O=S1(=O)C=C(Br)CO1
inactive: [1] -4.65% | [2] 1.75% | [3] -2.5% | [4] -17.4% | [5] -20.6% | [6] -15.7%
